Compounds with a hit are over-represented: about 13% of the library has one in this group of screens.
HCMV inh = qHTS Assay for inhibitors of the human cytomegalovirus (HCMV) | HFF cells, HCMV-luciferase reporter, 72 h; hits give low values | actives 4.5% (n = 410,000) | activity change, negative = inhibition, % at 57.5 µM; in the data active means activity change below about -60%; inconclusive means no clear call, values can overlap the other calls; inactive means above about -39%
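Screen run at 2 compound doses on HFFs infected with reporter HCMV, MOI 1 PFU/cell. Luciferase activity from cell lysates at 72 h post infection gave inhibition relative to buffer-only and Salinomycin wells.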
Pf growth 96h = Primary qHTS for delayed death inhibitors of the malarial parasite plastid, 96 hour incubation; P. falciparum luciferase reporter growth, 96 h; Potency, µM (series often up to 28.7 µM), for the others: at the highest dose activity change, negative = inhibition, usual class: inhibitors; actives 6.9% (n = 320,000); AID 504834, 2011; further: potency means the concentration at half of the fitted maximal effect
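Two parasite generations (96 h, 37 C, 5% CO2) of compound exposure in infected erythrocytes (0.05% parasitemia, 2% hematocrit). Luciferase-reporter P. falciparum; decreased luminescence indicates inhibited growth, aimed at apicoplast-acting delayed death.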
HCV inh = qHTS Assay for Inhibitors of Hepatitis C Virus (HCV); Huh7.5.1 HCVcc-Cre infection, luciferase reporter, 44 h; actives 3.4% (n = 340,000); Potency, µM (top dose mostly 41.8 µM), inactives show at the top dose activity change, negative = inhibition, actives largely listed as inhibitors; AID 651820, 2012; further: potency means the concentration at half of the fitted maximal effect
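Compounds are dispensed onto cells plated 4 h earlier at 1,000 per well, with HCVcc-Cre virus (about 0.5 moi) added next. Following 44 h of culture, luminescent signal is measured for 15 sec after 15 min with substrate at room temperature.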
Pf growth 48h = Primary qHTS for delayed death inhibitors of the malarial parasite plastid, 48 hour incubation; P. falciparum luciferase growth in erythrocytes, 48 h; Potency, µM (series often up to 28.7 µM), for the others: at the top dose activity change, negative = inhibition, actives largely listed as inhibitors; actives 5.9% (n = 310,000); further: potency means the concentration at half of the fitted maximal effect
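A one-generation exposure of luciferase-tagged malaria parasites in RPMI 1640/Albumax erythrocyte culture, 37 C and 5% CO2. Inhibition is inferred from decreased luminescence after adding detection reagent.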
The depositor's hits bear a star; [ ] = dose if it differs, or a comment. Unless noted, the call rests on the fitted dose curve; in most records, active means well fitted inhibition curve with a large enough effect; inconclusive means small, poorly fitted or top-dose-only effect, or another doubt; inactive means no such curve, though single readings can be large or run the other way. On the % scale 0 is the no-effect control and ±100 the full control effect.

O=C(NCCc1ccccc1)c1ccc2c(c1)N(Cc1ccc(Cl)cc1)C(=O)c1ccccc1S2(=O)=O was read as HCMV inh 21.
Clc1cccc(N2CCN(c3ncnc4c3nc3n4CCCCC3)CC2)c1 was read as HCMV inh -73*.
Screening CC(=O)c1cc(-c2ccccc2)n(CCC(=O)NCc2ccc(C)cc2)c1C returned HCMV inh 0.
`NS(=O)(=O)c1ccc(NC(=O)Nc2ccccc2)cc1` gave HCMV inh 52, Pf growth 96h 41%, HCV inh -5% and Pf growth 48h 34%.
`Cc1ccc(NC(=O)C2CCN(S(=O)(=O)c3ccc4c(c3)OCCO4)CC2)c(O)c1` gave HCMV inh 3, Pf growth 96h 12µM*, HCV inh -6% and Pf growth 48h inconclusive.
For CCOC(=O)N1CCN(C2=C(NS(=O)(=O)c3ccc(C)cc3)C(=O)c3ccccc3C2=O)CC1 the results were HCMV inh inconclusive, Pf growth 96h 3.3µM*, HCV inh 9% and Pf growth 48h 8.3µM*.
For CCn1c(CN2CCCCC2)nc2cc(NC(=O)COc3ccc(C(C)(C)C)cc3)ccc21 the results were HCMV inh -31.
Screening NS(=O)(=O)c1ccc(CCNC(=O)c2cc(-c3cc(Cl)ccc3O)n[nH]2)cc1 returned HCMV inh -80*, Pf growth 96h -40%, HCV inh -19% and Pf growth 48h inconclusive.
Screening O=[N+]([O-])c1cc(CN2CCN(c3ccccc3)CC2)c(O)c2ncccc12 returned HCMV inh -89*, Pf growth 96h -18%, HCV inh inconclusive and Pf growth 48h inconclusive.
CCOc1ccccc1NC(=O)Cn1c(=O)n(Cc2cccs2)c(=O)c2cccnc21 was read as HCMV inh -23.
For COc1cc2c(cc1NC(=O)/C=C/c1cc(OC)c(OC)c(OC)c1)oc1ccccc12 the results were HCMV inh 5, Pf growth 96h inconclusive, HCV inh 8.9µM* and Pf growth 48h inconclusive.
Screening COCCN=c1scc(-c2cccs2)n1/N=C(\C)c1ccco1 returned HCMV inh -16, Pf growth 96h inconclusive, HCV inh 9% and Pf growth 48h 13%.
For CCN1CCN(c2ccc(S(=O)(=O)N3CCCCC3)cc2NC(=O)c2ccc([N+](=O)[O-])s2)CC1 the results were HCMV inh -26, Pf growth 96h 1.7µM*, HCV inh 35µM* and Pf growth 48h 4.7µM*.
Screening CCOc1cc(C(=O)Nc2cc(C)ccn2)cc(OCC)c1OCC returned HCMV inh -95*, Pf growth 96h inconclusive, HCV inh inconclusive and Pf growth 48h 51%.
`O=c1c(N2CCN(c3ccccc3)CC2)csc2ccc(Cl)cc12` gave HCMV inh -4.
For C=CCSc1n[nH]c(-c2ccccc2)n1 the results were HCMV inh -89*, Pf growth 96h 47% and HCV inh 0%.
`Cc1ccc(NC(=O)CN(C)CC(=O)Nc2cccc(F)c2)cc1S(=O)(=O)N1CCCCCC1` gave HCMV inh -66*, Pf growth 96h inconclusive, HCV inh inconclusive and Pf growth 48h 0%.
Screening CC(C)c1ccc(CN2CCN(C(=O)CCl)CC2)cc1 returned HCMV inh -69*, Pf growth 96h inconclusive, HCV inh 11µM* and Pf growth 48h inconclusive.
`CCOC(=O)c1cc2c(=O)n3ccccc3nc2n(Cc2ccco2)c1=NC(=O)c1cccc(F)c1` gave HCMV inh -13.
O=C(NCc1ccccc1Cl)C(=O)NCC(c1ccc2c(c1)OCO2)N1CCOCC1 (configuration not stated) was read as HCMV inh 2.
For COc1ccc(C(=O)CCc2ccccc2)cc1 the results were HCMV inh inconclusive, Pf growth 96h inconclusive and HCV inh 11µM*.
CN1CCN(c2ccc(-c3cccc4nccn34)cn2)CC1 was read as HCMV inh 62.
Screening CC1CCN(S(=O)(=O)c2ccc3c(c2)N(CC(=O)NC(C)(C)C)C(=O)CS3)CC1 returned HCMV inh 15.
For O=C(CSc1ccc2nnc(CCNC(=O)c3ccccc3)n2n1)NCc1ccccc1 the results were HCMV inh 2, Pf growth 96h inconclusive, HCV inh 3% and Pf growth 48h -29%.
`CCCCc1nn2c(=O)cc(COC(=O)c3ccc(NC(=O)C(CC)CC)cc3)nc2s1` gave HCMV inh 71.
For C/C(=N\NC(=O)c1nnn(-c2nonc2N)c1-c1ccc2c(c1)OCO2)c1ccc(F)cc1 the results were HCMV inh 0, Pf growth 96h 4.7µM*, HCV inh 9% and Pf growth 48h inconclusive.
`O=C(CN1CCN(S(=O)(=O)c2ccccc2)CC1)Nc1cccc(C(F)(F)F)c1` gave HCMV inh -21, Pf growth 96h -20%, HCV inh inconclusive and Pf growth 48h -7%.
`Cc1cccc2c(C(=O)N3CCN(C(=O)c4ccco4)CC3)cc(-c3cccc(Br)c3)nc12` gave HCMV inh -64*, Pf growth 96h 35%, HCV inh inconclusive and Pf growth 48h inconclusive.
For COc1cccc(Nc2nnc(SCN3C(=O)c4ccccc4C3=O)s2)c1 the results were HCMV inh 40, Pf growth 96h 140%, HCV inh -1% and Pf growth 48h 63%.
Screening CCc1c(C)c2ccc(O)c(CN3CCN(c4ccccc4)CC3)c2oc1=O returned HCMV inh -61*.
Screening O=C(COc1cccc(C(F)(F)F)c1)Nc1cccnc1 returned HCMV inh -85*, Pf growth 96h 15%, HCV inh 1% and Pf growth 48h 11%.
`Cc1ccc(S(=O)(=O)Nc2cc3c(C(=O)Nc4ccccc4)c(C)oc3c3ccccc23)cc1` gave HCMV inh -23, Pf growth 96h 1.7µM*, HCV inh inconclusive and Pf growth 48h inconclusive.
Screening O=C(c1ncn(Cc2ccccc2)c1C(=O)N1CCc2ccccc2C1)N1CCc2ccccc2C1 returned HCMV inh 1, Pf growth 96h inconclusive, HCV inh inconclusive and Pf growth 48h 1.5µM*.
Screening CC(CCc1ccccc1)NCC(O)c1ccc(O)c(C(N)=O)c1 (configuration not stated) returned HCMV inh -31, Pf growth 96h inconclusive, HCV inh 0%[8.37 µM] and Pf growth 48h 13µM*.
COc1ccc2c(c1)c(CC(=O)Nc1ccccc1OC)c(C)n2C(=O)c1ccc(Cl)cc1 was read as HCMV inh -13, Pf growth 96h 5.2µM*, HCV inh inconclusive and Pf growth 48h 0%.
